Test results as given in PubChem BioAssay (Tox21).
Inconclusive results are not listed. The source made the active and inactive calls. Calls come from the whole dose curve; as a rule, active = well fitted activation curve with a large enough effect in the signal ratio in the repeat runs (not every such curve was filed as active); inconclusive = weak or mixed curves; inactive = flat fitted curve, though single readings scatter; the % refers to the signal ratio.

assay: qHTS assay to identify small molecule agonists of the TGF-beta/Smad signaling pathway (AID 1346859); details: SBE-bla HEK293T, TGF-beta/Smad beta-lactamase reporter, 5 h; series mostly up to 76.8 µM; activation: at the top concentration
Method in brief: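 SBE-bla HEK 293T, 4,000 cells/well, plated o/n; cpd in DMSO, 5 hr, 37 C/5% CO2; B/G FRET substrate 2 hr RT; ex 405, em 460/530 nm.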
% is set by controls: 0 for no effect and ±100 for the full control effect.

**Q.** For `Cc1ccc(C)cc1`, which “activation” value is on record?
**A.** The value was 2.42% (inactive).

**Q.** For `COC(=O)c1ccccc1C`, which “activation” value is on record?
**A.** The value was 0.745% (inactive).

**Q.** With `Cc1ccc(C(C)C)cc2c(C)ccc1-2` as the compound, how does the “activation” value read?
**A.** Its value is 2.4% [at 35.3 µM] (inactive).

**Q.** For `CCc1ccc(Br)cc1`, which “activation” value is on record?
**A.** Its value is 1.03% (inactive).

**Q.** With `CC(C)NC[C@@H](O)COc1ccc(CC(N)=O)cc1` as the compound, how does the “activation” value read?
**A.** Its value is 0.678% [at 35.3 µM] (inactive).

**Q.** With `CCC(C)[O-].CCC(C)[O-].CCOC(=O)/C=C(/C)[O-].[Al+3]` as the compound, how does the “activation” value read?
**A.** The value was -0.24% (inactive).

**Q.** Which “activation” value does the source give for `COC(C)=O` here?
**A.** The value was -1.47% (inactive).

**Q.** Which “activation” value does the source give for `CC(C)CCOC(=O)/C=C/c1ccccc1` here?
**A.** The value was -0.365% (inactive).

**Q.** Which “activation” value does the source give for `Cc1cccc(C)c1NC(=O)c1ccc(N)cc1` here?
**A.** The value was -1.91% [at 35.3 µM] (inactive).

**Q.** For `C=CCn1c(=O)n(CC=C)c(=O)n(CC=C)c1=O`, which “activation” value is on record?
**A.** Its value is -4.19% (inactive).

**Q.** For `O[C@@H]([C@H](O)[C@H](O)CBr)[C@H](O)CBr`, which “activation” value is on record?
**A.** Its value is -3.68% (inactive).

**Q.** Which activation does the source give for `CC(C)Cn1cnc2c(N)nc3ccccc3c21` here?
**A.** The activation was -1.86% [at 15.8 µM] (inactive).

**Q.** For `CC(C)CCCCCOC(=O)CCS`, which “activation” value is on record?
**A.** The value was 3.66% (inactive).

**Q.** With `CCCC[P+](C)(CCCC)CCCC` as the compound, how does the “activation” value read?
**A.** Its value is -5.68% (inactive).

**Q.** With `Sc1nc2ccccc2s1` as the compound, how does the “activation” value read?
**A.** Its value is -0.109% (inactive).

**Q.** For `O=C(/C=C/c1ccc(O)c(O)c1)O[C@@H](C(=O)O)[C@@H](OC(=O)/C=C/c1ccc(O)c(O)c1)C(=O)O`, which “activation” value is on record?
**A.** Its value is -9.79% (inactive).

**Q.** For `NC[C@H]1O[C@H](O[C@H]2[C@H](O[C@@H]3O[C@H](CO)[C@@H](O)[C@H]3O)C(O)[C@H](N)C[C@@H]2N)[C@H](N)[C@@H](O)[C@@H]1O` (stereo partly specified), which activation is on record?
**A.** The activation was 6.05% [at 6.97 µM] (inactive).

**Q.** Which “activation” value does the source give for `Cc1c(C)c2c(c(C)c1O)CC[C@@](C)(CCC[C@H](C)CCC[C@H](C)CCCC(C)C)O2` here?
**A.** Its value is -1.16% (inactive).

**Q.** Which “activation” value does the source give for `OC[C@@H](O)[C@@H](O)CO` here?
**A.** The value was 1.34% (inactive).

**Q.** With `CCCCCc1ccc(Cl)cc1` as the compound, how does the “activation” value read?
**A.** The value was 7.52% (inactive).

**Q.** With `CCOC(=O)Cn1cccc1-c1nc(-c2ccc(OC)cc2)c(-c2ccc(OC)cc2)s1` as the compound, how does the “activation” value read?
**A.** The value was -0.28% [at 35.3 µM] (inactive).

**Q.** With `C=Cc1cccc(C)c1` as the compound, how does the Potency read?
**A.** Its Potency is “inactive”.

**Q.** For `Nc1nc(N)nc(-c2cc(Cl)ccc2Cl)n1`, which “activation” value is on record?
**A.** The value was -0.55% [at 35.3 µM] (inactive).

**Q.** Which “activation” value does the source give for `CCCCCC(C)OC(=O)COc1ccc(Cl)c2cccnc12` (stereo unspecified) here?
**A.** The value was -6.48% (inactive).

**Q.** With `O=C1OC2(c3ccc(O)cc3Oc3cc(O)ccc32)c2ccc(N=C=S)cc21` as the compound, how does the “activation” value read?
**A.** The value was -7.45% (inactive).

**Q.** For `CC(C)(C)NSc1nc2ccccc2s1`, which “activation” value is on record?
**A.** Its value is -1.31% (inactive).

**Q.** With `CCCCC(CC)COC(=O)CCCCC(=O)OCc1ccccc1` (stereo unspecified) as the compound, how does the “activation” value read?
**A.** Its value is -4.53% (inactive).

**Q.** With `Cc1c(C)c2c(c(C)c1OC(=O)c1cccnc1)CC[C@@](C)(CCC[C@H](C)CCC[C@H](C)CCCC(C)C)O2` as the compound, how does the “activation” value read?
**A.** The value was -0.171% [at 35.3 µM] (inactive).

**Q.** For `[Cu+]`, which “activation” value is on record?
**A.** Its value is 0.145% (inactive).

**Q.** For `O=C1c2ccccc2C(=O)N1SC1CCCCC1`, which Potency is on record?
**A.** The Potency was “inactive”.

**Q.** With `NC(=S)NC(N)=S` as the compound, how does the “activation” value read?
**A.** Its value is 1.33% (inactive).

**Q.** Which “activation” value does the source give for `C=CCCC(=O)/C=C/C1C(C)=CCCC1(C)C` (stereo unspecified) here?
**A.** Its value is -2.84% (inactive).

**Q.** Which “activation” value does the source give for `CC/C=C\CCCCCO` here?
**A.** Its value is -0.147% (inactive).

**Q.** With `CC1(C)CC(O)CC(C)(C)N1` as the compound, how does the “activation” value read?
**A.** The value was 1.31% (inactive).

**Q.** For `OC[C@H]1O[C@H](O[C@H]2O[C@H](CO)[C@@H](O)[C@H](O)[C@H]2O)[C@H](O)[C@@H](O)[C@@H]1O`, which “activation” value is on record?
**A.** The value was -1.63% (inactive).

**Q.** Which activation does the source give for `C[C@H]1NCc2cc(-c3ccc4c(=O)c(C(=O)O)cn(C5CC5)c4c3OC(F)F)ccc21` here?
**A.** Its activation is -4.87% [at 15.8 µM] (inactive).
